Measured values: PubChem BioAssay (NCATS)
Results filed as inconclusive are left out. Calls of active or inactive are those of the source. Unless noted, calls come from the whole dose curve; as a rule, active = well fitted curve in the direction sought with a large enough effect; inconclusive = small, poorly fitted or top-dose-only effect, or another doubt; inactive = no such curve, though single readings can be large; an effect the other way counts as inactive or inconclusive.

Legend:
[1] = AP1 Signaling Pathway (AID 357; active = well fitted curve in either direction with a large enough effect, not every such curve was filed as active; note: % is set by controls: 0 for no effect and ±100 for the full control effect); details: ME-180 AP-1-bla reporter, EGF-induced, beta-lactamase ratio, 5 h; at 17.2 µM (top of the series) unless noted
Method in brief: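 ME-180 cells with beta-lactamase reporter under AP-1 response element, stimulated with EC50 EGF; compounds tested in titration series, 5 h at 37 °C. CCF4 substrate added 2.5 h at room temperature; 460/530 nm emission ratio gave %activity and AC50.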

[2] = NFAT Signaling Pathway (AID 444; active = well fitted curve in either direction with a large enough effect, not every such curve was filed as active;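 note: carbachol stimulus at about its EC50 of 1 µM final; % is set by controls: 0 for no effect and ±100 for the full control effect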); details: Jurkat NFAT-bla M1, carbachol, beta-lactamase ratio, 5 h; at 17.2 µM (top of the series) unless noted
Method in brief: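 Jurkat cells carrying an NFAT-driven β-lactamase reporter and co-transfected muscarinic M1 receptor were treated with compound plus carbachol (1 uM final, an EC50 level) for 5 h at 37 °C. CCF4 loading followed for 1 h at RT; 460/530 nm ratio gave %activity.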

[3] = molecular target: Glucocorticoid receptor (Homo sapiens) (UniProt P04150); assay: GR-GFP Redistribution (AID 450;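 active = compounds whose dose series gives a full or clear partial fitted curve of increased nuclear translocation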; note: potency is the fitted concentration of half-maximal effect); details: U2OS GR-GFP nuclear translocation, laser cytometry, 2 h
[4] = molecular target: Glucocorticoid receptor (Homo sapiens) (UniProt P04150); assay: GR-EFC Redistribution (AID 451; calls by dose curve; note: potency is the fitted concentration of half-maximal effect); details: CHO-K1 GR-EFC translocation, beta-gal luminescence, 2 h
Method in brief: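 CHO-K1 cells stably expressing nuclear-localized β-gal enzyme acceptor and GR fused C-terminally to the enzyme donor fragment; ligand-driven nuclear translocation restores β-gal by complementation. Compounds titrated up to 46 uM final, 2 h at 37 °C; luminescence read.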

[5] = molecular target: 3',5'-cyclic-AMP phosphodiesterase 4B (Homo sapiens) (UniProt Q07343); assay: qHTS Assay for Inhibitors of PDE-IV (AID 607; active = well fitted activation curve with a large enough effect in the main read-out, with a control signal flat, not every such curve was filed as active; note: % of control where 0% means no effect)
Method in brief: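 Cell-based read-out of cAMP via a modified cyclic nucleotide-gated channel and membrane potential dye (535/590 nm) in HEK293 cells expressing PDE4 endogenously. Compounds tested up to 22.9 uM final; 100 uM RO 20-1724 reference.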

[6] = molecular target: Guanine nucleotide-binding protein G(i) subunit alpha-1 (Homo sapiens) (UniProt P63096); assay: qHTS Assay for Inhibitors of RGS12 GoLoco Motif Activity (Green Fluorophore) (AID 879);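 note: 0% = labeled peptide with Gαi1 and full inhibition = labeled peptide alone without protein; negative values mean loss of peptide binding seen as reduced polarization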
Method in brief: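 A drop in FITC polarization marked displacement of the FITC-tagged RGS12 GoLoco peptide (10 nM) from Gαi1 (50 nM). Compounds were incubated 10 min at room temperature in Tris pH 7.5 buffer containing 150 mM NaCl, 0.1 mM GDP and 0.05% NP40; unlabeled peptide titration served as control.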

[7] = qHTS Assay for Identification of Small Molecule Agonists for Thrombopoietin (TPO) Signaling Pathway (AID 917); note: % is set by controls: 0 for no effect and ±100 for the full control effect
Method in brief: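 First, Ba/F3 cells with human TPO receptor were held overnight without IL-3. Next, compounds and TPO (26 pM final) were added. After 24 hrs at 37 C, luciferase detection reagent was added and luminescence measured following 10 min at room temperature.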

[8] = molecular target: Muscarinic acetylcholine receptor M1 (Rattus norvegicus) (UniProt P08482); assay: qHTS Assay for Antagonists of Acetylcholine Muscarinic M1 Receptor: Measurement of IP-One Response (AID 944); note: nearly all actives have a fitted effect of over 75% in size
Method in brief: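 Antagonist mode with rat M1 receptor transfected into CHO cells. Compound is added first for 10 min, carbachol at its EC80 follows for 30 min, and lysis reagents then allow TR-FRET detection of accumulated IP1.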

[9] = molecular target: Pyruvate kinase (Leishmania mexicana) (UniProt Q27686); assay: qHTS Validation Assay for Inhibitors of Leishmania Mexicana Pyruvate Kinase (AID 945);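 note: 0% = DMSO only neutral control wells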
Method in brief: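 Eight-point qHTS titrations in triplicate, data normalized to DMSO neutral control. Reaction: 0.2 nM LmPYK E451W mutant, 0.5 mM PEP, 0.1 mM ADP, 7 mM MgCl2, pH 7.2, one hour at room temperature; luminescent ATP detection.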

[10] = molecular target: Pyruvate kinase PKM (Homo sapiens) (UniProt P14618); assay: qHTS Assay for Activators of Human Muscle Pyruvate Kinase (AID 954; active = well fitted curve in the direction sought with a large enough effect, not every such curve was filed as active;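 note: 0% = uninhibited enzyme and -100% = no enzyme or full thiadiazolimine inhibition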)
Method in brief: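 ATP production by PKM2 detected via luciferase luminescence after 1 h room-temperature reaction (0.1 nM enzyme, PEP at Km 0.5 mM, ADP 0.1 mM, pH 7.2 imidazole buffer). Inhibition scaled to no-enzyme control; activation referenced to 0.3 nM enzyme wells.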

[11] = molecular target: Alpha-galactosidase (Coffea arabica) (UniProt Q42656); assay: Counterscreen for Glucocerebrosidase Inhibitors: qHTS Assay for Coffee Bean alpha-Galactosidase at pH 4.5 (AID 957);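 note: plate controls were enzyme alone for no effect and no enzyme for full effect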
Method in brief: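 Enzyme is added first (2 nM final), then compounds titrated from 0.7 nM to 77 uM, then 80 uM 4-methylumbelliferyl alpha-D-galactopyranoside; after 20 min at room temperature a pH 10 NaOH/glycine stop precedes fluorescence reading at 365/440 nm.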

[12] = molecular target: Alpha-galactosidase A (Homo sapiens) (UniProt P06280); assay: Counterscreen for Glucocerebrosidase Inhibitors: qHTS Assay for Human alpha-Galactosidase at pH 4.5 (AID 992); note: 0% is about no effect
Method in brief: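 Fluorogenic 1536-well qHTS at pH 4.5 (citrate, Tween-20): 2 nM enzyme, 80 uM 4-MU-alpha-galactoside, 20 min room temperature, NaOH/glycine stop. Titration 0.7 nM to 77 uM, data normalized to no-enzyme and full-activity controls, Hill-fitted AC50.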

[13] = molecular target: alpha-glucosidase (Oryza sativa, rice) (UniProt Q653V4); assay: Counterscreen for Glucocerebrosidase Inhibitors: qHTS Assay for Rice alpha-Glucosidase at pH 5.0 (AID 997);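 note: 0% = full activity with enzyme and -100% = basal without enzyme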
Method in brief: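 Endpoint fluorogenic assay at pH 5.0: compounds (0.7 nM to 77 uM) titrated against 4 nM rice enzyme and 400 uM 4-MU-alpha-glucoside for 20 min at room temperature; NaOH/glycine stop, read ex 365/em 440 nm, Hill-fitted AC50.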

[14] = molecular target: Alpha-galactosidase (Coffea arabica) (UniProt Q42656); assay: Counterscreen for Glucocerebrosidase Inhibitors: qHTS Assay for Coffee Bean alpha-Galactosidase at pH 5.9 (AID 998);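 note: plate controls were uninhibited enzyme for no effect and no-enzyme basal signal for full effect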
Method in brief: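 In 50 mM citric acid pH 5.9 with 0.005% Tween-20, coffee bean enzyme hydrolyses 80 uM 4-MU alpha-D-galactopyranoside over 20 min at RT. Activity is normalized to controls; AC50 comes from Hill-modelled concentration-response data.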

[15] = Stat Signaling Pathway (AID 446; active = well fitted curve in either direction with a large enough effect, not every such curve was filed as active;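 note: ME-180 cervical cancer cells given 40 pM IL-6 alongside compound; SIE-controlled beta-lactamase reporter measured as 460/530 nm FRET emission ratio; % is set by controls: 0 for no effect and ±100 for the full control effect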)
Method in brief: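 FRET read-out (405 nm excitation, 460/530 nm emission) of a beta-lactamase reporter under a STAT-inducible element in ME-180 cervical carcinoma cells. Cells with compound receive 40 pM IL-6 for 5 h. Values are normalised to AC90 stimulation and AC90 JAK-inhibitor controls.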

[16] = qHTS Assay for Identification of Small Molecule Agonists for Hypoxia Response Element Signaling Pathway (AID 914; active = well fitted activation curve with a large enough effect in the signal ratio, with a control signal flat, not every such curve was filed as active; the % refers to the signal ratio; note: % of control where 0% means no effect); details: ME-180 (cervical carcinoma) HRE-bla reporter, beta-lactamase ratio, CoCl2, 17 h; activation: active compounds read high
Method in brief: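 HRE-bla ME-180 cells with beta-lactamase reporter under hypoxia response element, compounds with EC50 CoCl2 for 17 hours at 37 C. CCF4 substrate, 460nm/530nm emission ratio gave %Activity; AC50 from titration series.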

[17] = molecular target: Mitogen-activated protein kinase 10 (Mus musculus) (UniProt Q61831); assay: JNK3 AlphaScreen Assay (AID 530; active = well fitted curve in either direction with a large enough effect, not every such curve was filed as active)
Method in brief: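 Phosphorylation of biotinylated GST-cJun(1-79) at Ser73 is measured by AlphaScreen proximity luminescence. Enzyme is JNK3 in HepG2 lysates activated with interleukin-1beta and tumor necrosis factor alpha; ATP is 10 uM final.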

[18] = molecular target: Cytochrome P450 3A4 (Homo sapiens) (UniProt P08684); assay: qHTS Assay for Activators of Cytochrome P450 3A4 (AID 885); note: nearly all actives have a fitted effect of over 65% in size
Method in brief: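 Luminescent readout of luciferin formed from 25 uM Luciferin-PPXE (KM level) by 20 nM CYP3A4 in 200 mM KPO4, with 60 min NADPH-driven reaction at room temperature after 10 min compound exposure. Ketoconazole (57 uM) defined 100% inhibition.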

[19] = qHTS Assay for Identification of Small Molecule Antagonists for NFkB Signaling Pathway (AID 895; active = well fitted inhibition curve with a large enough effect in the signal ratio, with a control signal flat, not every such curve was filed as active; the % refers to the signal ratio; note: % is set by controls: 0 for no effect and ±100 for the full control effect)
Method in brief: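 NFkB-bla ME-180 cervical carcinoma cells with beta-lactamase reporter under NFkB response element; compounds added, then TNF alpha at 10 pM final (EC50), 5 h at 37 C. LiveBLAzer substrate 2 h, room temperature; emission 460/530 nm at 405 nm excitation.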

[20] = molecular target: Ubiquitin carboxyl-terminal hydrolase 1 (Homo sapiens) (UniProt O94782); assay: Inhibitors of USP1/UAF1: Pilot qHTS (AID 504865);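 note: rhodamine fluorescence freed from ubiquitin-rhodamine substrate followed over time; top concentration of the series differs between compounds; % is set by controls: 0 for no effect and ±100 for the full control effect; nearly all actives have a fitted effect of over 35% in size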
Method in brief: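 USP1/UAF1 complex (1nM) preincubated with compound 15 min at room temperature, then Ub-Rho substrate (150nM final) added. Fluorescence read kinetically at 480/540 nm, 6 reads every 60 seconds. Buffer: 50mM HEPES pH 7.8, 0.5mM EDTA, 0.1 mg/ml BSA, 1mM TCEP, 0.01% Tween-20.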

Chain of 3',5'-cyclic-AMP phosphodiesterase 4B (Homo sapiens) (Q07343 whole entry, looked up): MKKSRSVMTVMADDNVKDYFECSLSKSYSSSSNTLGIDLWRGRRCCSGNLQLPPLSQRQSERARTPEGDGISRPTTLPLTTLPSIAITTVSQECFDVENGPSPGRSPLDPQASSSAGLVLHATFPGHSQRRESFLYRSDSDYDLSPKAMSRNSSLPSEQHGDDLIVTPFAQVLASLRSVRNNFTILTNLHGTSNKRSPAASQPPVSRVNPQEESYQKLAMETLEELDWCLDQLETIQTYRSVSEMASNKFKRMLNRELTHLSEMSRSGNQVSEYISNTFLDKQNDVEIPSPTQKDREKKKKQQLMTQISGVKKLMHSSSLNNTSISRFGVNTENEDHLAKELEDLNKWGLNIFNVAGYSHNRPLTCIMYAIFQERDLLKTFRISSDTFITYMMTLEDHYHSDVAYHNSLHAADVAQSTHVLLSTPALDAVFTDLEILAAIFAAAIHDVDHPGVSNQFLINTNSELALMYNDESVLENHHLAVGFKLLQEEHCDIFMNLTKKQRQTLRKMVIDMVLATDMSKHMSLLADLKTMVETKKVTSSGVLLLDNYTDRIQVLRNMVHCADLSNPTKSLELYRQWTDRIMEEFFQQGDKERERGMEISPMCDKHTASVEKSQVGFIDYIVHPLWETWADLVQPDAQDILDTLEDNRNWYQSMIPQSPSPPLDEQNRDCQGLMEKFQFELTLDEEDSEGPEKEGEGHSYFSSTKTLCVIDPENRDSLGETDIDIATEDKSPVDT
Chain of Alpha-galactosidase A (Homo sapiens) (P06280 whole entry, looked up): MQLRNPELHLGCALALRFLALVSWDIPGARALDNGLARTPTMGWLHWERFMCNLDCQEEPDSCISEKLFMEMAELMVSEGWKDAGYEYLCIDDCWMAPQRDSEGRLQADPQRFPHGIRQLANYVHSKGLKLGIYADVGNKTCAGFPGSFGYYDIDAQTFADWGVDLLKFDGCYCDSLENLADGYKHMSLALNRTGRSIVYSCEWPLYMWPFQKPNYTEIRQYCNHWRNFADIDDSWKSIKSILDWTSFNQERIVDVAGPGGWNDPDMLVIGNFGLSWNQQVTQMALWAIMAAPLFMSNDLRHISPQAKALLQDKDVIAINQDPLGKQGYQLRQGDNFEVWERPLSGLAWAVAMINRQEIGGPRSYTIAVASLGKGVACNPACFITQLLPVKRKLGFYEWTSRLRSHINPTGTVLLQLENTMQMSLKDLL
Chain of Pyruvate kinase (Leishmania mexicana) (Q27686 2-499 E452W): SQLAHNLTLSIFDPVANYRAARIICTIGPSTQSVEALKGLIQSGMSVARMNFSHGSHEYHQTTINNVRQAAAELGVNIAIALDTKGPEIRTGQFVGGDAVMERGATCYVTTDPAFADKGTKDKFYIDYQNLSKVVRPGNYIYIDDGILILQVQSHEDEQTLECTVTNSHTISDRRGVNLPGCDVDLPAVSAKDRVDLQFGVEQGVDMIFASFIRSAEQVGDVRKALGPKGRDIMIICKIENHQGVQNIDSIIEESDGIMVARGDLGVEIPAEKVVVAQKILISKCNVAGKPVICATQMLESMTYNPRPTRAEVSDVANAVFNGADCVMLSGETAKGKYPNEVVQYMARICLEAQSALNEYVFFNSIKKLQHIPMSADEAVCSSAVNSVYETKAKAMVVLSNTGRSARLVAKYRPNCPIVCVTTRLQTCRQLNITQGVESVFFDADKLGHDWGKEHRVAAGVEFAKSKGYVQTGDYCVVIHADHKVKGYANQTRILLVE
Chain of Glucocorticoid receptor (Homo sapiens) (P04150 whole entry, looked up, the tested form may be a part): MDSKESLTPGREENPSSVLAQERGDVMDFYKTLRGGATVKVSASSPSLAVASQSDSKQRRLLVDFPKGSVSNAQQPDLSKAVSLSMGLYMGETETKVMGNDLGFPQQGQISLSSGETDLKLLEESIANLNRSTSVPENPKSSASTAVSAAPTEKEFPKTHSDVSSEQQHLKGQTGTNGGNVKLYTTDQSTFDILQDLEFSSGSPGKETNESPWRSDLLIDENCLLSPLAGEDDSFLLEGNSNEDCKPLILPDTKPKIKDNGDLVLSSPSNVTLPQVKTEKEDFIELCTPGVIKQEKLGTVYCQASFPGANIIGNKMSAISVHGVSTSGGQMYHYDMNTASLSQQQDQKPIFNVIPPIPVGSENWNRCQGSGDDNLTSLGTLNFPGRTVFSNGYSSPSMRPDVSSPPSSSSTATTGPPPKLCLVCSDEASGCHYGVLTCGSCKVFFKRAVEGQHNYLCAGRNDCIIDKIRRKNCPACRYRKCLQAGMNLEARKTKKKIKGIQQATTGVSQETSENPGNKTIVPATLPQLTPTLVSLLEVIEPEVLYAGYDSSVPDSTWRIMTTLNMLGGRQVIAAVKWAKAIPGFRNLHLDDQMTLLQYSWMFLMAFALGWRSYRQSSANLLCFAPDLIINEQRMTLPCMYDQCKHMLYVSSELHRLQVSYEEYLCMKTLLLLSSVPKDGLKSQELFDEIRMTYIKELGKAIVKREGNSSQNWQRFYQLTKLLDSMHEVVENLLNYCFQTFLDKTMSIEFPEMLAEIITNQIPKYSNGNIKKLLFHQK
Chain of Alpha-galactosidase (Coffea arabica) (Q42656 whole entry, looked up): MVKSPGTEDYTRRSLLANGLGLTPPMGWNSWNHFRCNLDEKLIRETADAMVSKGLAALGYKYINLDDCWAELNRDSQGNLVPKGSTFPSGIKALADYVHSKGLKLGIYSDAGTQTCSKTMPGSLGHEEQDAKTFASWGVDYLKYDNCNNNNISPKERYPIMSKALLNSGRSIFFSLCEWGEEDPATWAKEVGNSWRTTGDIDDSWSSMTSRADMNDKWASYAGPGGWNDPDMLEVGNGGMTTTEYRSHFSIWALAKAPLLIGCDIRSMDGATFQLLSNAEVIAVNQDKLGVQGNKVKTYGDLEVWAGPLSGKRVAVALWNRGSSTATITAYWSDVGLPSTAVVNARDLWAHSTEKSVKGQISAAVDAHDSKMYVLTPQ
Chain of Guanine nucleotide-binding protein G(i) subunit alpha-1 (Homo sapiens) (P63096 whole entry, looked up): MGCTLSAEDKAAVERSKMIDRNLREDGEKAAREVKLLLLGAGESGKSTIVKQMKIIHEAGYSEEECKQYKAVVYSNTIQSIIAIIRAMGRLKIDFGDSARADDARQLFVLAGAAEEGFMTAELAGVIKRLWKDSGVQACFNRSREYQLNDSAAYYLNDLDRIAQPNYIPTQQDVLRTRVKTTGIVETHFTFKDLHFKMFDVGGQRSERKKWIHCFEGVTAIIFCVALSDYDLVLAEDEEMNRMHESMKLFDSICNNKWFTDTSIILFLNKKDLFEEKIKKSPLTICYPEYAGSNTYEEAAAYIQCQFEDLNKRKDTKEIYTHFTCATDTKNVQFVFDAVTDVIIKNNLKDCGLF
Chain of Pyruvate kinase PKM (Homo sapiens) (P14618 whole entry, looked up): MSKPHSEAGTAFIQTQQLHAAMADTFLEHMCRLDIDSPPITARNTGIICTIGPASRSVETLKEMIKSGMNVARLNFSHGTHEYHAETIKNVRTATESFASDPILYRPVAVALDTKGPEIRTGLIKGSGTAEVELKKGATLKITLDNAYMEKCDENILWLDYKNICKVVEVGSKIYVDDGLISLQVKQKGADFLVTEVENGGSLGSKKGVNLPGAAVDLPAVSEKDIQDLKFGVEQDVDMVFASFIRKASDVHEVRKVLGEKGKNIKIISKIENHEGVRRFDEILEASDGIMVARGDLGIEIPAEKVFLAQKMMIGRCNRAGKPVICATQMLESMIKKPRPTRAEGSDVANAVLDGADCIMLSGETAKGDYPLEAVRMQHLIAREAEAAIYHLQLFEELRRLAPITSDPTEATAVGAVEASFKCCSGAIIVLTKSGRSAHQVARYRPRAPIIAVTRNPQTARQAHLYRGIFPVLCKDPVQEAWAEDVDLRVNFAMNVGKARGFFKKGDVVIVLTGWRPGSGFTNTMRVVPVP
Chain of Muscarinic acetylcholine receptor M1 (Rattus norvegicus) (P08482 whole entry, looked up): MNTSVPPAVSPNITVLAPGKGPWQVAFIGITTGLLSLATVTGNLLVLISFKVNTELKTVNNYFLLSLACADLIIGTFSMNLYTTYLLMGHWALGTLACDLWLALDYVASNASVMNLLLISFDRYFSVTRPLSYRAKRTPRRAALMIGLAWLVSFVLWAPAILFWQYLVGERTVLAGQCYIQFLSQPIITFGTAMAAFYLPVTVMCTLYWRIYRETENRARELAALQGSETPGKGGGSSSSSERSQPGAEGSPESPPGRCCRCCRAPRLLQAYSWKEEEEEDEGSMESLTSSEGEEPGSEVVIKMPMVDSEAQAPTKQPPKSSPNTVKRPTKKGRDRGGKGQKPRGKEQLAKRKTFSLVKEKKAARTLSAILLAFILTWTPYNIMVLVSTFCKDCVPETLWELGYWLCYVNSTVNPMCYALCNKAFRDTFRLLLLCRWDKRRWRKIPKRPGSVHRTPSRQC
Chain of Cytochrome P450 3A4 (Homo sapiens) (P08684 whole entry, looked up): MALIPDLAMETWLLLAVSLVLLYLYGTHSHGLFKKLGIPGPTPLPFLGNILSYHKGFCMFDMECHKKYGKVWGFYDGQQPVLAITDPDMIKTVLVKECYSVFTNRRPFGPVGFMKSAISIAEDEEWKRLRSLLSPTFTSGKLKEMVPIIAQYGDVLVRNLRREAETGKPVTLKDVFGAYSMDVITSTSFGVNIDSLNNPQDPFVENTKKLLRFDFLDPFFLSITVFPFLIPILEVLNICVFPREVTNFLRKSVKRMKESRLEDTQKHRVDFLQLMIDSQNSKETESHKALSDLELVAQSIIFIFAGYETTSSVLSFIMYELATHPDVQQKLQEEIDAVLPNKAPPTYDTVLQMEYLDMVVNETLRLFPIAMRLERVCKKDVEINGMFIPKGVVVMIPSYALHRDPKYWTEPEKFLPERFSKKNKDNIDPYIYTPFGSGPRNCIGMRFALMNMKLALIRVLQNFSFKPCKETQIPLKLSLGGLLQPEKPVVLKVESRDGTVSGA

C[C@@H](Cc1ccc2c(c1)OC(C(=O)O)(C(=O)O)O2)NC[C@H](O)c1cccc(Cl)c1
inactive: activity change, negative = inhibition [1] -9.81% [at 38 µM] | activity change, negative = inhibition [2] 14.6% [at 38 µM] | Potency [3] > 46 µM | Potency [4] > 46 µM | outcome [5] | Potency [6] | outcome [7] | Potency [8] | Potency [9] | outcome [10] | outcome [11] | outcome [12] | outcome [13] | outcome [14]

CC1CCC(C(C)C)C(OP(N)(=O)c2ccccc2)C1 (stereo not given)
inactive: activity change, negative = inhibition [1] -1.85% | activity change, negative = inhibition [2] 16.1% | outcome [15] | Potency [3] > 20.6 µM | activation [16] -7.02%

C[N+]1(C)CCO[C@@](O)(c2ccc(-c3ccc([C@]4(O)C[N+](C)(C)CCO4)cc3)cc2)C1
inactive: activity change, negative = inhibition [1] -2.41% [at 38 µM] | activity change, negative = inhibition [2] -10.8% [at 38 µM] | outcome [15] | Potency [3] > 46 µM | Potency [4] > 46 µM | outcome [17] | outcome [5] | Potency [6] | Potency [18] | Potency [19] | outcome [7] | Potency [9] | outcome [10] | outcome [11] | outcome [12] | outcome [13] | outcome [14]

CCOc1ccccc1-n1c(O)c(C=Nc2ccc(N(CC)CC)cc2)c(=O)[nH]c1=O
inactive: activity change, negative = inhibition [1] 3.1% | outcome [15] | Potency [3] > 20.6 µM

CC(C)[C@H]1C(=O)N2CCC[C@H]2[C@]2(O)O[C@](NC(=O)[C@@H]3C=C4c5cccc6[nH]cc(c56)C[C@H]4N(C)C3)(C(C)C)C(=O)N12
inactive: activity change, negative = inhibition [1] -19% | outcome [15] | Potency [3] > 20.6 µM

CN1C(=O)CN=C(c2ccc(Cl)cc2)c2cc(Cl)ccc21
inactive: activity change, negative = inhibition [1] 10.4% | outcome [15] | Potency [3] > 20.6 µM

O=C1CC[C@]2(O)[C@H]3Cc4ccc(O)c5c4[C@@]2(CCN3CC2CC2)[C@@H]1O5
inactive: activity change, negative = inhibition [1] 3.41% | activity change, negative = inhibition [2] 9.93% | outcome [15] | outcome [5] | Potency [20]

Oc1ccc2c3c1O[C@@H]1[C@@H](O)CC[C@]4(O)[C@H](C2)N(CC2CCC2)CC[C@@]314
inactive: activity change, negative = inhibition [1] 2.34% [at 38 µM] | activity change, negative = inhibition [2] 2.45% [at 38 µM] | outcome [15] | Potency [3] > 46 µM | Potency [4] > 46 µM | outcome [5] | Potency [6] | Potency [19] | Potency [8] | Potency [9] | outcome [10] | outcome [11] | outcome [12] | outcome [13] | outcome [14]

CC1=C(C(=O)OC(C)C)[C@]2(C(=O)N(CC(N)=O)c3ccccc32)C(C#N)=C(N)O1
inactive: activity change, negative = inhibition [1] 16.8% | activity change, negative = inhibition [2] -13.4% | outcome [15] | Potency [3] > 20.6 µM | activation [16] -4.16%
